Screening results (PubChem BioAssay)
This is a sample that favours compounds with a hit; in the whole collection about 1.2% have one here.
Avidin fluor = compound fluoresces at 488/530 nm on avidin beads | compound fluorescence 488/530 nm, flow cytometry; stronger effect = higher value | fluorescence (KMESF) at 10 µM | 220,000 tested, 0.38% active; in the data active means fluorescence above about 47
RGS8-Gao = human RGS8-Galphao interaction regulation; 220,000 tested, 0.34% active; multiplexed bead flow cytometry, RGS8-Galphao binding; actives lie on both sides; response (percent of control binding), % at 10 µM; AID 1423; in the data active means response below about 60% or above about 140%; inactive means in between;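 further: Galphao activated as the GDP aluminium fluoride complex binding bead-coupled RGS8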
Target sequence (P09471 whole entry, looked up): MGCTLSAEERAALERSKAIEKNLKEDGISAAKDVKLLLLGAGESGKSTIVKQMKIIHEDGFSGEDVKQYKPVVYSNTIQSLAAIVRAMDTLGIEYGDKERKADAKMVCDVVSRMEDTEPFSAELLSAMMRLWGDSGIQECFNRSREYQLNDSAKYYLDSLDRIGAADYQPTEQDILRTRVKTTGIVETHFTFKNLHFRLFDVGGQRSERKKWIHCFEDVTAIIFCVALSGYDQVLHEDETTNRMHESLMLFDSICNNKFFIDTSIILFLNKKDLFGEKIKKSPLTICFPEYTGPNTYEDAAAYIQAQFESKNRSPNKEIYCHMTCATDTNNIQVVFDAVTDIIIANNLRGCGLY
RGS16-Gao = regulators of human RGS16-Galphao interaction; 220,000 tested, 0.38% active; bead-based flow cytometry RGS16-Galphao binding, fluorescence; actives lie on both sides; binding response (% of control), % at 10 µM; AID 1441;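 further: Galphao activated by GDP with aluminum fluoride before binding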
RGS7-Gao reg = modulates binding of RGS7 to human Galphao; 220,000 tested, 0.35% active; P09471; binding response (% of control), % at 10 µM; Multiplexed bead flow cytometry; actives lie on both sides; in the data active means binding response below about 49% or above about 150%; inconclusive means no clear call, values can overlap the other calls; inactive means in between;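 further: fluorescent Galphao held in activated GDP-AlF4 state binding bead-coupled RGS7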
GSH fluor = GSH bead compound fluorescence profile. GSH beads flow cytometry, compound fluorescence 488/530 nm; stronger effect = higher value. 190,000 tested, 0.25% active. AID 1776. fluorescence (KMESF) at 10 µM; in the data active means fluorescence above about 89;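 further: glutathione beads carrying GST-tagged Bcl family fusion proteins plus one bare bead set; values are compound well signal with DMSO vehicle wells as background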
RGS4-Gao reg = human RGS4-Galphao interaction regulation. Multiplexed bead flow cytometry, RGS4-Galphao binding; actives lie on both sides. AID 1415. 220,000 tested, 0.33% active. P09471. binding response (% of control), % at 10 µM; in the data active means binding response below about 49% or above about 150%; inactive means in between;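 further: fluorescent Galphao activated with aluminum fluoride binding bead-coupled RGS4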
RGS4-Gao HTS = regulators of human RGS4-Galphao interaction; shares compounds with RGS16-Gao; multiplexed bead flow cytometry, RGS–Galpha-o binding; RGS4–Galpha-o binding response, % at 10 µM; 1,600 tested, 99% active; AID 1504;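 further: fluorescently labeled Galpha-o bound to GDP with aluminium fluoride binding biotinylated RGS beads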
Biotin-avidin = biotin-avidin bead binding disruption counter-screen; shares compounds with RGS16-Gao; streptavidin beads, fluorescein-biotin binding, flow cytometry; inhibition, % at 10 µM; 1,700 tested, under 10 active;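 active means inhibition above 50%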;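 further: median green fluorescence of gated singlet beads compared with DMSO control wells; 0% = DMSO wells and 100% = complete loss of bead fluorescence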
RGS8-Gao confirm = confirmation of regulators of human RGS8-Galphao interaction. bead-based flow cytometry RGS8-Galphao binding, fluorescence; actives lie on both sides. 1,700 tested, 3% active. AID 1836. binding response (% of control), % at 10 µM. shares compounds with RGS16-Gao; in the data active means binding response below about 72% or above about 130%; inactive means in between;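 further: Galphao activated as GDP AlF4 complex before binding bead RGS8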
RGS7-Gao confirm = RGS7-Galphao interaction regulation, single point confirmation; shares compounds with RGS16-Gao; bead-based flow cytometry RGS7-Galphao binding; actives lie on both sides; response (percent of control binding), % at 10 µM; 1,700 tested, 7.8% active; in the data active means response below about 75% or above about 130%; inactive means in between;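 further: fluorescent Galphao activated with GDP and aluminum fluoride binding bead-coupled RGS7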
RGS16-Gao conf = RGS16-Galphao interaction regulation, single point confirmation | 1,700 tested, 4% active | bead-based flow cytometry, RGS16-Galphao binding; actives lie on both sides | shares compounds with RGS16-Gao | response (% of control binding), % at 10 µM; in the data active means response below about 74% or above about 130%; inactive means in between;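 further: Galphao activated as the GDP aluminium fluoride complex binding bead-coupled RGS16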
RGS4-Gao confirm = RGS4-Galphao interaction regulation, single point confirmation; shares compounds with RGS16-Gao; RGS4-Galphao binding, multiplexed bead flow cytometry; actives lie on both sides; binding response (% of control), % at 10 µM; 1,700 tested, 4% active; in the data active means binding response below about 74% or above about 130%; inactive means in between
RGS19-Gao single = confirmation of regulators of human RGS19-Galphao interaction | 1,700 tested, 5% active | shares compounds with RGS16-Gao | response (percent of control binding), % at 10 µM | bead-based flow cytometry RGS19-Galphao binding; actives lie on both sides; in the data active means response below about 50% or above about 160%; inactive means in between;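 further: 100% = no compound control and 0% = blank background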
Target sequence (P09471 whole entry, looked up): as above
Target sequence (P49795 whole entry, looked up): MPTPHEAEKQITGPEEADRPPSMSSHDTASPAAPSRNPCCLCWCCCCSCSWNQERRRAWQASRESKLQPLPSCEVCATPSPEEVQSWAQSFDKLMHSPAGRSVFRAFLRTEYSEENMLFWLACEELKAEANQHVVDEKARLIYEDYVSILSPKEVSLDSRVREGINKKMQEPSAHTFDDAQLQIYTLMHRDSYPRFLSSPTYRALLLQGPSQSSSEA
* hit, by the source's call; i = inactive; ? = inconclusive; . = not tested or not shown; [ ] = remark or other dose. Unless noted, how the calls were made is not given here.

SMILES	Avidin fluor	RGS8-Gao	RGS16-Gao	RGS7-Gao reg	GSH fluor	RGS4-Gao reg	RGS4-Gao HTS	Biotin-avidin	RGS8-Gao confirm	RGS7-Gao confirm	RGS16-Gao conf	RGS4-Gao confirm	RGS19-Gao single
CCCSc1nnc2c(n1)OC(c1cccn1C)N(C(C)=O)c1ccccc1-2 (stereo not given)	10	105.2	108.2	103.0	25	104.3	.	.	.	.	.	.	.
CN(c1ccccc1)S(=O)(=O)c1cccc(NC(=O)CN2CCCc3ccccc32)c1	27	117.6	177.9*[activator]	?	.	141.1	141.1*	1.2	101.8	130.9*[activator]	112.1	113.4	133.7
O=C(CCC1CCCCC1)Nc1ccc(C(=O)c2ccncc2)cc1	8	101.4	97.1	103.1	17	99.4	.	.	.	.	.	.	.
CCC(=O)c1ccc(N2CCCCCC2)c(F)c1	9	103.1	110.7	100.7	10	101.9	.	.	.	.	.	.	.
COc1ccc2nc(N/C(N)=N/C(=S)Nc3c(C)cccc3C)nc(C)c2c1	9	118.8	203.2*[activator]	117.8	22	113.2	113.2*	0.6	99.4	98.7	102.7	98.9	88.3
CC(C)c1ccc(N(C(=O)C(F)(F)F)C(C(=O)NC2CCCCC2)c2ccncc2)cc1 (stereo not given)	15	98.3	77.0	93.0	5	95.7	.	.	.	.	.	.	.
O=C(CNC(=O)c1ccccc1)NCc1ccc(Cl)cc1	30	101.5	102.5	150.1*[activator]	10	104.2	104.2*	2.1	109.6	111.9	112.6	108.7	112.1
OCCN(Cc1ccccc1)Cc1cccc(C(F)(F)F)c1	.	.	.	.	46	.	.	1.0	97.7	90.0	95.8	94.2	70.5
O=C(Nc1ccc(F)cc1)NC1(C(=O)NCc2cccs2)CCCCC1	10	105	126	104	24	109	.	.	.	.	.	.	.
CCN(CC)C(=O)Oc1ccc(Cl)c2cccnc12	10	102.5	100.2	?	29	101.1	.	.	.	.	.	.	.
COc1c(Br)cc(C(N)=O)cc1OCc1ccccc1	6	69.0	-1.3*	77.2	10	76.7	76.7*	1.1	101.0	98.8	102.1	100.7	103.0
O=C(CCN1C(=O)COc2ccccc21)N1CCN(c2ccccc2)CC1	9	98.9	98.6	96.0	20	97.5	.	.	.	.	.	.	.
O=C1/C(=C/c2ccncc2)CCC/C1=C\c1ccncc1	10	97.3	93.2	100.3	11	97.7	.	.	.	.	.	.	.
O=C(NC(=S)Nc1ccc(N2CCOCC2)c(Cl)c1)C(c1ccccc1)c1ccccc1	35	104.2	102.2	92.1	13	98.1	.	.	.	.	.	.	.
N#Cc1ccc(/C=N/N=C(N)N)cc1	112*	115.3	243.5*[activator]	179.4*[activator]	35	219.7*[activator]	.	1.6	103.5	100.8	96.1	100.6	62.6
Cc1cccc(-c2nc3cc(NC(=O)C4CCCO4)ccc3o2)c1 (stereo not given)	17	118.6	179.2*[activator]	107.1	10	108.7	108.7*	0.4	104.5	103.9	109.0	104.2	98.6
O=C(COC(=O)c1ccc2c(c1)C(=O)N(c1cccc3ncccc13)C2=O)c1ccc(Cl)cc1	3	106.5	102.9	103.1	3	100.9	.	.	.	.	.	.	.
COc1ccc2c(c1OC)C(=O)OC2Nc1ncc(Br)cc1Br (stereo not given)	5	124.7	187.8*[activator]	111.8	46	124.2	124.2*	0.3	99.7	102.4	100.1	100.3	100.0
CCOC(=O)Cc1c(C)nc2c(-c3ccc(Cl)cc3)c(C)[nH]n2c1=O	21	87.4	44.6	87.1	46	92.3	.	.	.	.	.	.	.
O=C(Nc1ccc2c(c1)OCO2)C1CCN(Cc2cnn(-c3ccccc3)c2-n2cccc2)CC1	3	55.8*	134.4	36.7*	44	79.2	79.2*	0.1	98.3	97.4	97.7	97.2	96.2
COc1ccc(C(=O)NC(=S)Nc2ccc3oc(=O)ccc3c2)cc1OC	4	137.7	243.5*[activator]	116.1	18	121.5	121.5*	-1.6	105.9	107.6	107.4	108.4	105.5
O=C(Cc1ccc(Cl)cc1)NNC(=S)NC(=O)c1cccnc1	9	95.1	95.1	92.8	13	93.0	.	.	.	.	.	.	.
Cc1ccc(C)n1-c1ccc(C(=O)O)cc1	11	60.9	72.8	39.3*	12	65.5	65.5*	0.4	95.8	92.0	98.0	97.8	101.7
Cc1cccc(C)c1OCCN1C(=O)NC(C)(c2ccccc2)C1=O (stereo not given)	6	109.0	103.6	105.3	12	110.5	.	.	.	.	.	.	.
CN1C2C=C(N(CCc3ccccc3)C(=O)c3ccc(Cl)cc3)CC1CC2 (stereo not given)	12	102.9	104.9	100.1	10	102.3	.	.	.	.	.	.	.
COc1ccc2[nH]c(=O)c(CN(C(=O)c3cccnc3)c3ccccc3C)cc2c1	118*	142.0*[activator]	280.3*[activator]	?	.	306.8*[activator]	.	0.6	95.9	56.1*	72.7*	72.1*	39.2*
Nc1ccc(-c2ccc(N)cc2C(F)(F)F)c(C(F)(F)F)c1	123*	101.1	109.7	203.8*[activator]	24	118.0	118.0*	-2.3	100.7	100.7	97.4	96.7	105.4
O=C(N=Nc1c(O)[nH]c2ccc(Br)cc12)c1cc(-c2cccc3ccccc23)n[nH]1	9	67.2	8.3*	83.3	9	89.2	89.2*	-1.0	93.3	89.8	98.2	96.3	122.8
CC1CC(C)CN(C(=O)/C=C/c2ccc([N+](=O)[O-])s2)C1 (stereo not given)	.	14.5*	11.3*	14.7*	15	17.9*	.	-1.7	96.0	46.6*	81.7	58.2*	80.5
